HT1080 IDH1KD tx: qHTS for induction of synthetic lethality in tumor cells producing 2HG: qHTS for the HT-1080-IDH1KD cell line | AID 686971, 2013 | hit rate 2% among 360,000 | HT-1080 IDH1 knockdown viability, ATP luminescence, 48 h | Potency, µM (highest dose often 46.1 µM), for the others: at the top dose activity, negative = toxicity, actives largely listed as cytotoxic;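 also: 0% = DMSO wells and -100% = cell-free medium wells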
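Cytotoxicity counter-line: IDH1KD HT-1080, 48 h, CellTiter-Glo. Curves classed by r2, magnitude and activity.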
DT40 TDP1 CPT: qHTS for Inhibitors of human tyrosyl-DNA phosphodiesterase 1 (TDP1): qHTS in cells in presence of CPT; chicken DT40 Tdp1-/-;hTDP1 cells + 20 nM CPT, ATP luminescence, 48 h; Potency, µM (top dose mostly 46.2 µM), for inactives: at the top dose activity change, negative = growth inhibition, hits mostly inhibitors; hit rate 12% among 420,000; AID 686979, 2013; also: nearly all actives have a fitted effect of over 55% in size
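Cell growth measured by CellTiter-Glo luminescence after a minimum 48 h, 37 C compound exposure with 20 nM CPT in Tdp1-knockout DT40 cells stably expressing hTDP1, seeded 400/well; qHTS titration format.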
HT1080-NT tox: qHTS for induction of synthetic lethality in tumor cells producing 2HG: qHTS for the HT-1080-NT fibrosarcoma cell line. HT-1080-NT fibrosarcoma viability, CellTiter-Glo ATP luminescence, 48 h. Potency, µM (highest dose often 46.1 µM), for inactives: at the top dose activity, negative = less viability, usual class: cytotoxic. hit rate 1.6% among 360,000;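 also: NT is the 2HG producing partner of a matched IDH1 knockdown line; 0% = DMSO-treated cells and -100% = media-only wells without cells; nearly all actives have a fitted effect of over 55% in size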
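Viability by CellTiter-Glo luminescence after 48 h compound exposure at 37C of HT-1080-NT cells (750/well, RPMI, 5% FBS). % activity scaled between DMSO wells and medium-only wells, then curve-fitted and categorized by curve class.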
TDP1 cell noCPT: qHTS for Inhibitors of human tyrosyl-DNA phosphodiesterase 1 (TDP1): qHTS in cells in absence of CPT. Potency, µM (series often up to 46.2 µM), inactives show at the highest dose activity change, negative = growth inhibition, hits mostly inhibitors. DT40 Tdp1-/- hTDP1 cells, no CPT, ATP luminescence, 48 h. hit rate 15% among 420,000; also: nearly all actives have a fitted effect of over 55% in size
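Luminescent ATP content (CellTiter-Glo) served as the growth readout. Knockout chicken DT40 cells expressing human TDP1 were exposed to compounds without camptothecin for a minimum 48 hr at 37 °C.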
KB-V1 MDR tox: qHTS assay for MDR1-selective chemotherapeutics: Primary screen using the drug-selected MDR subline cells KB-V1 | KB-V1 MDR cells viability, CellTiter-Glo, 72 h | Potency, µM (doses to about 46.1 µM), most hits filed as cytotoxic | hit rate 3.4% among 400,000 | AID 1347076, 2019; also: nearly all actives have a fitted effect of over 60% in size
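Readout: CellTiter-Glo luminescence, 10 min after addition. Cells: KB-V1 MDR subline, 72 h at 37 degrees C with compound. Analysis: corrected, normalized data fitted to concentration-effect curves.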
KB-3-1 cytotox: qHTS assay for MDR1-selective chemotherapeutics: Primary screen using the parental adenocarcinoma cell KB-3-1. hit rate 1.4% among 400,000. AID 1347075, 2019. KB-3-1 viability, CellTiter-Glo ATP luminescence, 72 h. Potency, µM (highest dose often 46.1 µM), most hits filed as cytotoxic; also: nearly all actives have a fitted effect of over 60% in size
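Parental KB-3-1 viability, qHTS format: 72 h compound exposure, 37 °C; CellTiter-Glo; media-only wells and DMSO plates as controls; concentration-effect fits on corrected data.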
Active calls of the source: *; i = inactive; u = inconclusive; x = not tested or not shown; [ ] = dose if it differs, or a comment. Most compounds without a hit are left out; they make up all but 19% or so of the library. Calls follow the shape of the dose curve; as a rule, active = well fitted curve in the direction sought with a large enough effect; inconclusive = small, poorly fitted or top-dose-only effect, or another doubt; inactive = no such curve, though single readings can be large; an effect the other way counts as inactive or inconclusive. Unless noted, % is scaled to controls: 0 for no effect and ±100 for the full control effect; potency is read from the fitted curve at half-maximal effect.

SMILES	HT1080 IDH1KD tx	DT40 TDP1 CPT	HT1080-NT tox	TDP1 cell noCPT	KB-V1 MDR tox	KB-3-1 cytotox
COC(C/C=C\[C@H](O)COCc1ccccc1)OC	4%	-16%	0%	-6%	i	i
CCCc1nn(C)c(C(=O)Nc2cccc(Cl)c2)c1Cl	12%	-29%	10%	-19%	i	i
CN(CC(=O)Nc1cccc(F)c1)C(=O)CCCc1nc2ccccc2c(=O)[nH]1	-18%	u	-6%	-5%	i	i
Cc1cc(=O)[nH]c(SCC(=O)c2ccc(F)c(C)c2)n1	1%	-30%	-8%	u	i	i
CCOC(=O)c1cnc2ccc(OCC)cc2c1NCc1ccccc1	u	5.8µM*	-12%	6.5µM*	1.8µM*	u
CCOC(=O)Cc1csc(NC(=O)c2c(C)noc2C)n1	0%	0%	-2%	0%	i	u
COC(=O)c1ccc(NC(=S)NC2c3ccccc3CC2O)cc1 (stereo not given)	-2%	-12%	-4%	-7%	i	i
Oc1ccc2ccccc2c1CNc1ccccc1	-17%	u	3%	u	u	i
CCOC(=O)N1CCC(NS(=O)(=O)c2ccc3c(c2)OCC(=O)N3)CC1	-2%	u	1%	-26%	i	i
C[C@@H]1CN([C@H](C)CO)C(=O)c2cc(NC(=O)Nc3ccc(C(F)(F)F)cc3)ccc2O[C@H]1CN(C)S(=O)(=O)c1ccccc1	u	u	u	u	i	u
COc1ccccc1Cc1c(-c2cccc(Br)c2)nc2c(C)cc(Br)cn12	u	16µM*	u	23µM*	u	i
Cc1cccc(OCc2nc(CC(=O)Nc3ccc(Cl)cc3)cs2)c1	x	21µM*	x	u	i	i
Cc1ccc(C(=O)N/C(=C/c2ccc(-c3ccc([N+](=O)[O-])cc3)o2)C(=O)NCCCN(C)C)cc1	u	21µM*	23µM*	21µM*	i	i
CN(c1ccccc1)S(=O)(=O)c1ccc(C(=O)N2CCCC2)cc1	7%	-23%	6%	-29%	i	i
CC(NS(=O)(=O)c1ccc(OCC(=O)Nc2cccc([N+](=O)[O-])c2)cc1)c1ccccc1 (stereo not given)	u	u	-29%	21µM*	u	i
CCN1CCN(c2ccc(S(=O)(=O)N3CCOCC3)cc2NC(=O)C(C)Oc2cccc(Cl)c2)CC1 (stereo not given)	-2%	u	-11%	u	i	i
COc1ccc(C=C(C(C)=O)C(=O)c2ccccc2)cc1	23µM*	u	23µM*	u	i	i
CN(C)c1ccc(-c2ccc([C@H]3[C@@H]4C=CCC[C@@]4(C)C(=O)N3Cc3ccccc3)c(F)c2)cc1	u	23µM*	u	18µM*	u	u
O=C(NCc1ccc(Cl)cc1)c1noc2c1CCCCC2	2%	-16%	-5%	-37%	21µM*	i
Cc1ccc(NC(=O)c2cc(-c3ccccc3)n[nH]2)cc1	2%	-12%	1%	15%	u	i
C/C(=C\C(=O)c1ccc(Cl)cc1)Nc1ccc(Br)cc1	-1%	-3%	4%	-28%	i	i
O=S(=O)(c1ccccc1)c1nnn2c1nc(NCc1ccccc1)c1cc(Cl)ccc12	x	18µM*	x	u	i	i
COc1ccnc(CSC(N)=Nc2cccc(C(F)(F)F)c2)c1	-7%	12µM*	1%	16µM*	u	u
O=C(C1CCCN(S(=O)(=O)c2cccc3nsnc23)C1)N1CCN(c2ccccc2F)CC1 (stereo not given)	x	18µM*	x	15µM*	i	i
O=C(c1[nH]c(C(F)(F)F)nc1-c1ccccc1)N1CCC2(CC1)C(=O)NCN2c1ccccc1	1%	2%	27%	1%	i	i
SMILES	HT1080 IDH1KD tx	DT40 TDP1 CPT	HT1080-NT tox	TDP1 cell noCPT	KB-V1 MDR tox	KB-3-1 cytotox
CCC(C)[C@H](NC(=O)[C@@H]1Cc2c([nH]c3ccccc23)C2c3ccccc3C(=O)N21)C(=O)N1CCC[C@@H]1C(=O)O (stereo not given in full)	-3%	18%	-2%	5%	i	i
COC(=O)CCCC[C@@H]1SC[C@@H](NC(=O)OC)[C@@H]1NC(=O)OC	18%	-11%	14%	-3%	i	i
Cc1ccc(S(=O)(=O)Nc2ccc(N3CCCCC3)cc2)cc1	-12%	u	-12%	u	i	i
O=C1c2cc(F)ccc2OC2(CCNCC2)C12CC(c1ccccc1)=NO2 (stereo not given)	-2%	15µM*	4%	u	i	u
CCCC[n+]1ccn(C2=C([O-])c3ccccc3C(=O)/C2=N\S(=O)(=O)c2ccc(Cl)cc2)c1	u	8.2µM*	u	9.2µM*	i	u
Cc1ncsc1CCSc1n[nH]c(=O)n1-c1ccccc1	3%	u	7%	1%	i	i
O=C(NCc1ccccc1)c1cc(C2COCCN2C(=O)OCCF)on1 (stereo not given)	9%	1%	22%	2%	i	i
Cc1cc(=O)n(Cc2cccc(Br)c2)c2c1c(C)nn2-c1ccccc1	x	-22%	x	-9%	u	i
O=C(O)Cn1nc(-c2ccccc2)oc1=O	13%	1%	13%	-4%	i	i
Cc1oc2cc3oc(=O)c(CCC(=O)NCCN4CCOCC4)c(C)c3cc2c1C	6%	21µM*	0%	u	i	i
Cc1ccc(-n2[nH]c(C)c(C=NC34CN5CN(CN(C5)C3)C4)c2=O)cc1C	u	9.2µM*	u	21µM*	u	u
O=C(O)c1ccc(N=c2oc3cc(O)ccc3cc2C(=O)NCc2ccccc2)cc1	1%	2%	-13%	-17%	i	i
